Data as given in PubChem BioAssay (NCI).
This is part of a sample that, as a whole, favours compounds with a hit. Of some 79,000 tested, about 15% had one in any assay. The source made the active and inactive calls. Rule as the data show it: active = growth inhibition above about 70%; inactive = the rest.

How the values were obtained:
[1] = NCI Yeast Anticancer Drug Screen. Data for the rad52 strain (AID 147);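 also: 0% = growth of vehicle-treated control cultures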; conditions: S. cerevisiae rad52 mutant growth inhibition, active compounds read high
Method in brief: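 Here a repair-compromised yeast strain receives each compound; its growth is then quantified and normalised to vehicle-only controls.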

[2] = NCI Yeast Anticancer Drug Screen. Data for the wt1 strain (AID 149);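 also: 0% = growth of vehicle-treated wt1 cultures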; conditions: S. cerevisiae wt1 strain (SPY 50644) growth inhibition, active compounds read high
Method in brief: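 Readout: yeast growth inhibition, normalised to vehicle controls, in the wt1 strain exposed to test compounds.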

[3] = NCI Yeast Anticancer Drug Screen. Data for the rad50EPP+ strain (AID 151);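 also: 0% = growth of vehicle-treated control cultures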; conditions: S. cerevisiae rad50 mutant strain, active compounds read high
Method in brief: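 Read-out is yeast growth inhibition relative to vehicle; cells used were the rad50EPP+ strain.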

[4] = NCI Yeast Anticancer Drug Screen. Data for the mgt1 strain (AID 153); conditions: S. cerevisiae mgt1 mutant growth inhibition, active compounds read high
Method in brief: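 Measured: inhibition of mgt1 yeast growth by compound, normalized to vehicle-treated cultures.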

[5] = NCI Yeast Anticancer Drug Screen. Data for the rad50 strain (AID 155);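 also: 0% = growth of vehicle-only cultures of the same strain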; conditions: S. cerevisiae rad50 strain growth inhibition, active compounds read high
Method in brief: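 Compounds were tested on a yeast strain with an engineered DNA damage repair alteration; the reported value is growth inhibition normalised to vehicle treatment.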

[6] = NCI Yeast Anticancer Drug Screen. Data for the mec2-1 strain (AID 157); conditions: S. cerevisiae mec2-1 strain, active compounds read high
Method in brief: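 Using mec2-1 yeast: add compound, measure growth, express inhibition versus vehicle-treated cultures.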

[7] = NCI Yeast Anticancer Drug Screen. Data for the rad14 strain (AID 159);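 also: 0% = growth of vehicle-treated control cultures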; conditions: S. cerevisiae rad14 strain growth inhibition, active compounds read high
Method in brief: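 Compound-treated yeast with a defined DNA-repair lesion; growth inhibition normalised to vehicle-treated cultures.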

[8] = NCI Yeast Anticancer Drug Screen. Data for the sgs1 mgt1 strain (AID 161);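 also: 0% = growth of cultures given vehicle only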; conditions: S. cerevisiae sgs1 mgt1 strain, active compounds read high
Method in brief: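 Growth of a repair-deficient yeast mutant was monitored after compound treatment and expressed as inhibition relative to vehicle-treated cultures.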

[9] = NCI Yeast Anticancer Drug Screen. Data for the CLN2oe strain (AID 163);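 also: 0% = growth of vehicle-only control cultures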; conditions: S. cerevisiae CLN2oe strain, active compounds read high
Method in brief: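 Whole-cell yeast growth assay. A strain engineered for altered cell-cycle control received compound, and inhibition relative to vehicle-treated cultures was recorded.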

[10] = NCI Yeast Anticancer Drug Screen. Data for the cln2 rad14 strain (AID 165);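 also: 0% = growth equal to vehicle treated cultures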; conditions: S. cerevisiae cln2 rad14 strain, active compounds read high
Method in brief: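 Yeast strain cln2 rad14, bearing defects in cell cycle control and DNA repair, serves as the test system; values reflect growth inhibition compared with vehicle.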

[11] = NCI Yeast Anticancer Drug Screen. Data for the bub3 strain (AID 167); conditions: S. cerevisiae bub3 mutant strain, active compounds read high
Method in brief: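 Growth of a checkpoint-deficient yeast mutant is measured after compound exposure. Values represent inhibition relative to vehicle.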

[12] = NCI Yeast Anticancer Drug Screen. Data for the wt2 strain (AID 169);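 also: 0% = growth of vehicle-treated yeast cultures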; conditions: S. cerevisiae wt2 strain growth inhibition, active compounds read high
Method in brief: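 Treated yeast vs. vehicle-treated yeast: growth inhibition determined.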

[13] = NCI Yeast Anticancer Drug Screen. Data for the mlh1 strain (AID 171);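 also: 0% = growth of vehicle-treated control cultures of the same strain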; conditions: S. cerevisiae mlh1 strain growth inhibition, active compounds read high
Method in brief: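 A yeast strain with a defined genetic lesion serves as the test organism. Cultures receive compound or vehicle, and growth is measured.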

[14] = NCI Yeast Anticancer Drug Screen. Data for the sgs1 strain (AID 173);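 also: 0% = growth of vehicle-only control cultures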; conditions: S. cerevisiae sgs1 mutant, active compounds read high
Method in brief: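 A genetically defined yeast mutant is incubated with the test compound, and its growth is compared to that of the same strain given vehicle.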

[15] = NCI Yeast Anticancer Drug Screen. Data for the mlh1 rad18 strain (AID 175); conditions: S. cerevisiae mlh1 rad18 strain growth inhibition, active compounds read high
Method in brief: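 Steps: expose repair-defective yeast to compound; measure growth; express inhibition against vehicle-treated controls.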

[16] = NCI Yeast Anticancer Drug Screen. Data for the rad18 strain (AID 177); conditions: S. cerevisiae rad18 mutant growth inhibition, active compounds read high
Method in brief: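 Measured value is growth inhibition of a yeast strain bearing a DNA repair alteration, referenced to vehicle-treated cells.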

[17] = at 5.0 µM (retest, dose inferred, filed as 0.5)
[18] = at 50.0 µM (retest, dose inferred, filed as 5.0)

Measured: growth inhibition

CSc1nc(C)c(CCOC(C)=O)c(N=P(c2ccccc2)(c2ccccc2)c2ccccc2)n1
inactive: [1]; at 1.2 µM 10% | [1]; at 3.7 µM 4% | [1]; at 11.0 µM -3% | [1]; at 33.0 µM -9% | [2]; at 1.2 µM 9% | [2]; at 3.7 µM 5% | [2]; at 11.0 µM -2% | [2]; at 33.0 µM -3% | [3]; at 1.2 µM 12% | [3]; at 3.7 µM 5% | [3]; at 11.0 µM 1% | [3]; at 33.0 µM 1% | [3]; at 100.0 µM 13% | [4]; at 1.2 µM 10% | [4]; at 3.7 µM 2% | [4]; at 11.0 µM -2% | [4]; at 33.0 µM -15% | [5]; at 1.2 µM 7% | [5]; at 3.7 µM -8% | [5]; [17] 16% | [5]; at 11.0 µM -21% | [5]; at 33.0 µM -1% | [5]; [18] 42% | [6]; at 1.2 µM 12% | [6]; at 3.7 µM 8% | [6]; [17] -14% | [6]; at 11.0 µM 1% | [6]; at 33.0 µM 1% | [6]; [18] 3% | [7]; at 1.2 µM 9% | [7]; at 3.7 µM 2% | [7]; at 11.0 µM -4% | [7]; at 33.0 µM -5% | [8]; [17] -2% | [8]; [18] 22% | [9]; at 1.2 µM 18% | [9]; at 3.7 µM 10% | [9]; at 11.0 µM 0% | [9]; at 33.0 µM 3% | [10]; [17] 3% | [11]; at 1.2 µM 4% | [11]; at 3.7 µM 6% | [11]; [17] 10% | [11]; at 11.0 µM 3% | [11]; at 33.0 µM 3% | [12]; at 1.2 µM 10% | [12]; at 3.7 µM 3% | [12]; at 11.0 µM -4% | [12]; at 33.0 µM -1% | [13]; at 1.2 µM 12% | [13]; at 3.7 µM 5% | [13]; at 11.0 µM -2% | [13]; at 33.0 µM -2% | [14]; at 1.2 µM 7% | [14]; at 3.7 µM 3% | [14]; at 11.0 µM -4% | [14]; at 33.0 µM -2% | [15]; [17] 0% | [15]; [18] 23% | [16]; at 1.2 µM 16% | [16]; at 3.7 µM 12% | [16]; at 11.0 µM 4% | [16]; at 33.0 µM 3%
active: [1]; at 100.0 µM 92% | [2]; at 100.0 µM 92% | [4]; at 100.0 µM 90% | [5]; at 50.0 µM 92.2% | [5]; at 100.0 µM 90% | [6]; at 50.0 µM 94.3% | [6]; at 100.0 µM 90% | [7]; at 100.0 µM 87% | [8]; at 50.0 µM 96.5% | [9]; at 100.0 µM 77% | [10]; [18] 86% | [10]; at 50.0 µM 74.8% | [11]; [18] 93% | [11]; at 50.0 µM 95.6% | [11]; at 100.0 µM 92% | [12]; at 100.0 µM 92% | [13]; at 100.0 µM 92% | [14]; at 100.0 µM 93% | [15]; at 50.0 µM 94.6% | [16]; at 100.0 µM 91%
